Experimental data reported in PMC7862700, “An all-to-all approach to the identification of sequence-specific readers for epigenetic DNA modifications on cytosine”.

What was measured:
Assay in all cases: DAPPL (digital affinity profiling via proximity ligation, sequencing); 10 mM Tris-HCl pH 7.5, 50 mM NaCl, 1 mM DTT, 4% glycerol, room temperature, 30 min; GST-TFs on glutathione beads, 16-mer random dsDNA library, 0.1% formaldehyde crosslink after washing; high values mean tight binding
FLI1 = biological target: T1, FLI1 (Homo sapiens, UniProt Q01543 1-452); details: protein: recombinant; tags: N-terminal GST; dsDNA, one strand shown
T1 sequence: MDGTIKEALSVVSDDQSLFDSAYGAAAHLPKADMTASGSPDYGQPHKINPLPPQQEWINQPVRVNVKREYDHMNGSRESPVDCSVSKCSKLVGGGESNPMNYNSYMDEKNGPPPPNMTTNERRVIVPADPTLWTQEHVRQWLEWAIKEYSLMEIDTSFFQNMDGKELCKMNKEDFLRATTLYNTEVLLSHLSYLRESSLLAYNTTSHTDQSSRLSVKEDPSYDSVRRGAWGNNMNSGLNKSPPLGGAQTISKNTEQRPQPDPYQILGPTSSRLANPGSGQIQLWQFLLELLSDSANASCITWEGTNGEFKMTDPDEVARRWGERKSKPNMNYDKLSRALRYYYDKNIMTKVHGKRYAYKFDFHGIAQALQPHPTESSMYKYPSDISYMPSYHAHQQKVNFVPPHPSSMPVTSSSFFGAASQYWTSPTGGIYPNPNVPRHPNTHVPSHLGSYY
Method in brief: (§1)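 Human transcription factors carrying a GST fusion were produced in yeast, bound to glutathione beads, tagged with DNA barcodes and pooled together with a tag-only sample. Each pool was held with 200 nmole of a random double-stranded 16-mer DNA library in Tris/NaCl/DTT/glycerol buffer for 30 min at room temperature, then washed, crosslinked in 0.1% formaldehyde, proximity-ligated with BsaI/T4 ligase (1 h, 37 °C), PCR-amplified and sequenced on an Illumina NextSeq500. Binding signal is the read frequency of each hexamer for a given factor divided by its frequency in the tag-only sample.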

ELK1 = biological target: T2, ELK1 (Homo sapiens, UniProt P19419 1-428); details: protein: recombinant; tags: N-terminal GST; dsDNA, one strand shown
T2 sequence: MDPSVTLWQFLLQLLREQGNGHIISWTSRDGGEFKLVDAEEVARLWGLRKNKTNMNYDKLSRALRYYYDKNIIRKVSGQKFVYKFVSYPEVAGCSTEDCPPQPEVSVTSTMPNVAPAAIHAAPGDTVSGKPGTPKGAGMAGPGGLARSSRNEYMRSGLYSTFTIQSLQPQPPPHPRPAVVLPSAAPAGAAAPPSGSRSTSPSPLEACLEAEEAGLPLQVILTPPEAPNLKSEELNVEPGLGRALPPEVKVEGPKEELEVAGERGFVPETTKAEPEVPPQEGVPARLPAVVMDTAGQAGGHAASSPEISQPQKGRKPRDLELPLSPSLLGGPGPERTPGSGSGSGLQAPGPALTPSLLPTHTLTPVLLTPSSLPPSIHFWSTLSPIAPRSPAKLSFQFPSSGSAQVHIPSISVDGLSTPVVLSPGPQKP
Method in brief: as §1

GABPA = biological target: T3, GABPA (Homo sapiens, UniProt Q06546 1-454); details: protein: recombinant; tags: N-terminal GST; dsDNA, one strand shown
T3 sequence: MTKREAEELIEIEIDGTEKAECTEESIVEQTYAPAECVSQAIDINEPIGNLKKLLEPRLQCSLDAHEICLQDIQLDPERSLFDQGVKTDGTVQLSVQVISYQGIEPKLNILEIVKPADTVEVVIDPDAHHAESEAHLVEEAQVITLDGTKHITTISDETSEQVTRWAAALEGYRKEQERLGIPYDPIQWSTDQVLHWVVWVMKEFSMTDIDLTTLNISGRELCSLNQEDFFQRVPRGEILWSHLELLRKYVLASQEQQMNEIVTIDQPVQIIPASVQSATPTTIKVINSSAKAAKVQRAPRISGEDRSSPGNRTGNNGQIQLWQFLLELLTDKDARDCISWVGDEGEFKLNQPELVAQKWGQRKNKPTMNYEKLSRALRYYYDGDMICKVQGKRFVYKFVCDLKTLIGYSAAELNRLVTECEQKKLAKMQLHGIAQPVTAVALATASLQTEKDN
Method in brief: as §1

ERG = biological target: T4, ERG (Homo sapiens, UniProt P11308 1-479); details: protein: recombinant; tags: N-terminal GST; dsDNA, one strand shown
T4 sequence: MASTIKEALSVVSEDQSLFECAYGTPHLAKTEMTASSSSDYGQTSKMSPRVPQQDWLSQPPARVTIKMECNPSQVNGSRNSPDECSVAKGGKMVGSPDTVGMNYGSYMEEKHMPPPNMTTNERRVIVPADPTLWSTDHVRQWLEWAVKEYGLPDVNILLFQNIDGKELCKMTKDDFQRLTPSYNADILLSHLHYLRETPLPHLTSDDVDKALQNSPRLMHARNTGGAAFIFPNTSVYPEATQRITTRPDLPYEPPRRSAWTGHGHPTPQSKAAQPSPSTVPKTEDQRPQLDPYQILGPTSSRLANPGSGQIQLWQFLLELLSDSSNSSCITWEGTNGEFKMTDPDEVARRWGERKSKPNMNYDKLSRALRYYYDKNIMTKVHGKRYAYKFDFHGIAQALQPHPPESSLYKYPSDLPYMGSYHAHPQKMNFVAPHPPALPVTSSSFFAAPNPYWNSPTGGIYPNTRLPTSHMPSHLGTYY
Method in brief: as §1

ELF1 = ELF1 (Homo sapiens, UniProt P32519 1-619); details: protein: recombinant; tags: N-terminal GST; dsDNA, one strand shown
Chain of ELF1 (P32519 whole entry): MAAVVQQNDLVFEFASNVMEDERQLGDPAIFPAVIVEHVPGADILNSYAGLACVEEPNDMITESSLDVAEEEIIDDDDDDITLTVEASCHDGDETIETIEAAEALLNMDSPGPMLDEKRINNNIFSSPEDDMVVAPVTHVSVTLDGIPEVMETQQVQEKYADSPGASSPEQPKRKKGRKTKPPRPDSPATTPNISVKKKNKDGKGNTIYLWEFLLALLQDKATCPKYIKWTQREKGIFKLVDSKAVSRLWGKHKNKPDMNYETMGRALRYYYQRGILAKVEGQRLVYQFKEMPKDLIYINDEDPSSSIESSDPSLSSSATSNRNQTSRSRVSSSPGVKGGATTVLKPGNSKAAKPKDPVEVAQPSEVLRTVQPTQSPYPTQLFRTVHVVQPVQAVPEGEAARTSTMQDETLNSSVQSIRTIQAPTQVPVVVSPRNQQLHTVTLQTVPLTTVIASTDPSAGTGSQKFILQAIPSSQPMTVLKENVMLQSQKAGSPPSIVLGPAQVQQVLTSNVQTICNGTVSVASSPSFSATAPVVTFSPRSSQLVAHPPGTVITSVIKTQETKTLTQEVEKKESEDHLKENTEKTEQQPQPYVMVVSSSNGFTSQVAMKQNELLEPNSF
Method in brief: as §1

EHF = biological target: T5, EHF (Homo sapiens, UniProt Q9NZC4 1-300); details: protein: recombinant; tags: N-terminal GST; dsDNA, one strand shown
T5 sequence: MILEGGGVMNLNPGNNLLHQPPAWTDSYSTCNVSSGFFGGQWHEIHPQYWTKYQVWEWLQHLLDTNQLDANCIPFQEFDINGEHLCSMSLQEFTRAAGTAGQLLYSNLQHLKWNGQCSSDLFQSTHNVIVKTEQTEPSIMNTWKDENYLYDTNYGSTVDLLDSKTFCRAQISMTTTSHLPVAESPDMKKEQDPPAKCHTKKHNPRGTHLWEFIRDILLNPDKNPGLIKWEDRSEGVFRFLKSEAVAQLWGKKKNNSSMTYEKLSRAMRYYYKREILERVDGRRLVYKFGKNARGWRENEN
Method in brief: as §1

SPI1 = SPI1 (Homo sapiens, UniProt P17947 1-270); details: protein: recombinant; tags: N-terminal GST; dsDNA, one strand shown
Method in brief: as §1

SPIB = SPIB (Homo sapiens, UniProt Q01892 1-262); details: protein: recombinant; tags: N-terminal GST; dsDNA, one strand shown
Chain of SPIB (Q01892 whole entry): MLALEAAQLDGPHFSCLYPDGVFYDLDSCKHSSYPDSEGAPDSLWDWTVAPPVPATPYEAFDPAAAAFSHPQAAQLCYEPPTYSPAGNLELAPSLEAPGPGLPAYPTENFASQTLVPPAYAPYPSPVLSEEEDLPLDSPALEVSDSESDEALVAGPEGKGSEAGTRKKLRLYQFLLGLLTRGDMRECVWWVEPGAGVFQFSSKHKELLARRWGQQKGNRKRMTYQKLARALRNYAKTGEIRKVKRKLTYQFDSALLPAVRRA
Method in brief: as §1

ELK3 = biological target: T6, ELK3 (Homo sapiens, UniProt P41970 1-407); details: protein: recombinant; tags: N-terminal GST; dsDNA, one strand shown
T6 sequence: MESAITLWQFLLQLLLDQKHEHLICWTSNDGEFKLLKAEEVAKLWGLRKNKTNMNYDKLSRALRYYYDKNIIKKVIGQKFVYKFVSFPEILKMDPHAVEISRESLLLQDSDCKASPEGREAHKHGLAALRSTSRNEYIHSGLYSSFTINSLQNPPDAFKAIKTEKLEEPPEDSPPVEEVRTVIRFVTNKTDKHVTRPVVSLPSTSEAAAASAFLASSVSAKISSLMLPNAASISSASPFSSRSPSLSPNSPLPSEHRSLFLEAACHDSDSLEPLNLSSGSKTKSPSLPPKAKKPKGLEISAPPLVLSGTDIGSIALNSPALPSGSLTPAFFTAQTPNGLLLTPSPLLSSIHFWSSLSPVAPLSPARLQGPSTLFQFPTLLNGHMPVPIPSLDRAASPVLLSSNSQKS
Method in brief: as §1

FEV = biological target: T7, FEV (Homo sapiens, UniProt Q99581 1-238); details: protein: recombinant; tags: N-terminal GST; dsDNA, one strand shown
T7 sequence: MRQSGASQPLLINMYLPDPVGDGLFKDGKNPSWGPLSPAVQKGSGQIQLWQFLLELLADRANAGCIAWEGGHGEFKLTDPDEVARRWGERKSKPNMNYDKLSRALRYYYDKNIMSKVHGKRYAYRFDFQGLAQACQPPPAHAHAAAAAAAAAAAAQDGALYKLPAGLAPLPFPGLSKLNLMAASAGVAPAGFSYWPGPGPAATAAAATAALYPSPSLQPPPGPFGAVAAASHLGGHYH
Method in brief: as §1

ETV5 = ETV5 (Homo sapiens, UniProt P41161 1-510); details: protein: recombinant; tags: N-terminal GST; dsDNA, one strand shown
Chain of ETV5 (P41161 whole entry): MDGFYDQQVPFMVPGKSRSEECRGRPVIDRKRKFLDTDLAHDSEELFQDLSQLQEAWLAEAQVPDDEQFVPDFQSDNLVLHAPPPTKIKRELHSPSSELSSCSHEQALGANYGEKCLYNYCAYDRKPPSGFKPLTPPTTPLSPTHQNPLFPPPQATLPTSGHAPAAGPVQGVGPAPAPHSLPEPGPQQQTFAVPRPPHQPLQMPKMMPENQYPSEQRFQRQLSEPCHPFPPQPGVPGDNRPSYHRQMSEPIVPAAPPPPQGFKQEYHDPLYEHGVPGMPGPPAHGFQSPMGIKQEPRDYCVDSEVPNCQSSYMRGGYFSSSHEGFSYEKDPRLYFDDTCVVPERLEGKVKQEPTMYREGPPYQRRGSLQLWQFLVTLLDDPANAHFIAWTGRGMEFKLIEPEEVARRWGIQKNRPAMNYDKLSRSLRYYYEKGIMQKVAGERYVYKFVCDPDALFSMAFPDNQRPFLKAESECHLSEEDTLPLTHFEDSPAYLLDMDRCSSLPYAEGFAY
Method in brief: as §1

HSF1 = HSF1 (Homo sapiens, UniProt Q00613 1-529); details: protein: recombinant; tags: N-terminal GST; chain copies: 3; dsDNA, one strand shown
Chain of HSF1 (Q00613 whole entry): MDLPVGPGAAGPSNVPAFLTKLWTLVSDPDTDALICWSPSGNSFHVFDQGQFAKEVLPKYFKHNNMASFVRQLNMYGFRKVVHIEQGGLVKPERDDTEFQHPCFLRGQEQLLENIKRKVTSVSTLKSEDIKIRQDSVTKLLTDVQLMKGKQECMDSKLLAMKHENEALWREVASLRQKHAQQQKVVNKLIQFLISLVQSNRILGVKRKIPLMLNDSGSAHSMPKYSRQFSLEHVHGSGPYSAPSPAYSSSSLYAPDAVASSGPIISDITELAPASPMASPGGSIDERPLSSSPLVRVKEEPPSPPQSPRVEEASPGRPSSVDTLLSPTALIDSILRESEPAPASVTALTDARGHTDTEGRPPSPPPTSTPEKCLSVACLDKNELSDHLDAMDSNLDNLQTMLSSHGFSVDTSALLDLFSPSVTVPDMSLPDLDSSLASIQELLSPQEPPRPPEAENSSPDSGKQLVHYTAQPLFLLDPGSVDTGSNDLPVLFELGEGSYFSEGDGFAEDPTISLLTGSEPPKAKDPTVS
Method in brief: as §1

SPIC = biological target: T8, SPIC (Homo sapiens, UniProt Q8N5J4 1-248); details: protein: recombinant; tags: N-terminal GST; dsDNA, one strand shown
T8 sequence: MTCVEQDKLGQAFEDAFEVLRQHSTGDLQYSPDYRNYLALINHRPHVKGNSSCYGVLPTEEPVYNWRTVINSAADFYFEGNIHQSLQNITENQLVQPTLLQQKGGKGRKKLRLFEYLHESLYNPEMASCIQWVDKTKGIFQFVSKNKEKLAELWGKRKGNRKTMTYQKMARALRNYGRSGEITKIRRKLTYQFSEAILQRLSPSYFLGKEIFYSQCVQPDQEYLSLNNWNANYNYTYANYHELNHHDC
Method in brief: as §1

ELF4 = ELF4 (Homo sapiens, UniProt Q99607 1-663); details: protein: recombinant; tags: N-terminal GST; dsDNA, one strand shown
Chain of ELF4 (Q99607 whole entry): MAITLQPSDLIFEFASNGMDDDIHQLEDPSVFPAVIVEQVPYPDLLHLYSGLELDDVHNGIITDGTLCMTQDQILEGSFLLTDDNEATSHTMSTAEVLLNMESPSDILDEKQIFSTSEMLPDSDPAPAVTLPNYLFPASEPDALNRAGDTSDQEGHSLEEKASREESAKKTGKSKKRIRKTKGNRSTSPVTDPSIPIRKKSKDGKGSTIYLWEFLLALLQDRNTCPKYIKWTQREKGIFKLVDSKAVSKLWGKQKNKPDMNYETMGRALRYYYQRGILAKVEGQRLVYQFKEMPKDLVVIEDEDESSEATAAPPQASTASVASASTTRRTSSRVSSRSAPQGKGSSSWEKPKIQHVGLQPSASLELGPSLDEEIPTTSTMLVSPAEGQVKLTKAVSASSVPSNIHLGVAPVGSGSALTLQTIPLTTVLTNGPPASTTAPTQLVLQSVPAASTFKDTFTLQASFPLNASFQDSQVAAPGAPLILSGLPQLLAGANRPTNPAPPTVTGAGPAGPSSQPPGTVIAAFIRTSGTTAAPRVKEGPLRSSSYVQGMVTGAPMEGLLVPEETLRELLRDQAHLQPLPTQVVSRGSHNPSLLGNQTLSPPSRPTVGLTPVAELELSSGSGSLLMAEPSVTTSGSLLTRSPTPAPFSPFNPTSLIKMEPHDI
Method in brief: as §1

ELK4 = biological target: T9, ELK4 (Homo sapiens, UniProt P28324-2 1-405); details: protein: recombinant; tags: N-terminal GST; dsDNA, one strand shown
T9 sequence: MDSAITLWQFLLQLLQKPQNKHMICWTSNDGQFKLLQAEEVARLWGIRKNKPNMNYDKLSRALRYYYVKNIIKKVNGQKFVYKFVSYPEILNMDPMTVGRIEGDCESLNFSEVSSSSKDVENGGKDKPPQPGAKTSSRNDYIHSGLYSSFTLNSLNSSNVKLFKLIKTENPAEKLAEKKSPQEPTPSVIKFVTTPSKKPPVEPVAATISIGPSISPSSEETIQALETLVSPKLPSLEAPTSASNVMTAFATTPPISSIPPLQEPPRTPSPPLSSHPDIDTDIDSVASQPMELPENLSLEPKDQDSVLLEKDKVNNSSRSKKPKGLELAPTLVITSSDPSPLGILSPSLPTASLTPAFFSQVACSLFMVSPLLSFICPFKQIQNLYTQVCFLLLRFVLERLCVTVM
Method in brief: as §1

ETV2 = biological target: T10, ETV2 (Homo sapiens, UniProt O00321 1-342); details: protein: recombinant; tags: N-terminal GST; dsDNA, one strand shown
T10 sequence: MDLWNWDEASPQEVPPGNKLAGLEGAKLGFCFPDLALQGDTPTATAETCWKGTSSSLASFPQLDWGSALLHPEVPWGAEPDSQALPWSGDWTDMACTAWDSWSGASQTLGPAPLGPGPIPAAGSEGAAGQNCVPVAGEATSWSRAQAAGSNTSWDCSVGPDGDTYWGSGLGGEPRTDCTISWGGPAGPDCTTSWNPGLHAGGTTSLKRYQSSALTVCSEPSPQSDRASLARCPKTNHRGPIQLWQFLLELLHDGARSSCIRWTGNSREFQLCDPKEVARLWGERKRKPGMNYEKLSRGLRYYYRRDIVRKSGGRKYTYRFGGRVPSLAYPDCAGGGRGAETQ
Method in brief: as §1

CRX = CRX (Homo sapiens, UniProt O43186 1-299); details: protein: recombinant; tags: N-terminal GST; dsDNA, one strand shown
Chain of CRX (O43186 whole entry): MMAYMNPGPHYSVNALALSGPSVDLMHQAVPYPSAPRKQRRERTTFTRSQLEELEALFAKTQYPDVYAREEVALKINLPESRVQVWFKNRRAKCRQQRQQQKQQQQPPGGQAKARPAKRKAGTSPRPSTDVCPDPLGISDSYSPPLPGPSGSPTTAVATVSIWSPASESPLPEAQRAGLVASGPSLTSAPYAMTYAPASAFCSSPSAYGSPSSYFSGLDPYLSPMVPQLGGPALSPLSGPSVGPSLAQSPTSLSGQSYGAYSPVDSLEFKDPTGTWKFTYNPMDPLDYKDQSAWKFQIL
Method in brief: as §1

ETV1 = ETV1 (Homo sapiens, UniProt P50549 1-477); details: protein: recombinant; tags: N-terminal GST; dsDNA, one strand shown
Chain of ETV1 (P50549 whole entry): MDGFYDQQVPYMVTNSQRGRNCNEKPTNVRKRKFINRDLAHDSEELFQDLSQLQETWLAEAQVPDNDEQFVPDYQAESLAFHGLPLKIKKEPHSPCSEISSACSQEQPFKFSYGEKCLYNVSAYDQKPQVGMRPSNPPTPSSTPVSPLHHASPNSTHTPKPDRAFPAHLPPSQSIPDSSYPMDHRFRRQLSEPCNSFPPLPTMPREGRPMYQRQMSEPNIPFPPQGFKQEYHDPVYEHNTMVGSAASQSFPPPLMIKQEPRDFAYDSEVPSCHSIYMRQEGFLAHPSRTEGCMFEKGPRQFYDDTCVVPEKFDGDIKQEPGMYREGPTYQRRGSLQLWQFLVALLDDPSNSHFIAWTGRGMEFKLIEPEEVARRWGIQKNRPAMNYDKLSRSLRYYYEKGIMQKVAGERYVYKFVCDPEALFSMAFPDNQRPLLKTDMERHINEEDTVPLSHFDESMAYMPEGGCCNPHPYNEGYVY
Method in brief: as §1

TCGCAA
binding signal (FLI1): 1.21 fold enrichment (6-mer frequency, TF over GST control)
binding signal (ELK1): 1.22 fold enrichment (6-mer frequency, TF over GST control)
binding signal (GABPA): 1.19 fold enrichment (6-mer frequency, TF over GST control)
binding signal (ERG): 1.16 fold enrichment (6-mer frequency, TF over GST control)
binding signal (ELF1): 1.19 fold enrichment (6-mer frequency, TF over GST control)
binding signal (EHF): 1.18 fold enrichment (6-mer frequency, TF over GST control)
binding signal (SPI1): 1.03 fold enrichment (6-mer frequency, TF over GST control)
binding signal (SPIB): 1.08 fold enrichment (6-mer frequency, TF over GST control)
binding signal (ELK3): 1.06 fold enrichment (6-mer frequency, TF over GST control)
binding signal (FEV): 1.11 fold enrichment (6-mer frequency, TF over GST control)
binding signal (ETV5): 1.06 fold enrichment (6-mer frequency, TF over GST control)
binding signal (HSF1): 1.22 fold enrichment (6-mer frequency, TF over GST control)
binding signal (SPIC): 1.32 fold enrichment (6-mer frequency, TF over GST control)
binding signal (ELF4): 1.15 fold enrichment (6-mer frequency, TF over GST control)
binding signal (ELK4): 1.03 fold enrichment (6-mer frequency, TF over GST control)
binding signal (ETV2): 1.18 fold enrichment (6-mer frequency, TF over GST control)
binding signal (CRX): 1.05 fold enrichment (6-mer frequency, TF over GST control)
binding signal (ETV1): 1.1 fold enrichment (6-mer frequency, TF over GST control)
